Hit rate of the full screen: of about 190,000 compounds, about 220 (0.12%) were called active. About 2% were inconclusive and are not listed. For the sample, actives were picked, then their nearest neighbours and some compounds at random. A number with no mark means an inactive call.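 The calls were made as follows: active = GTP binding at least 20 percentage points away from the 100% baseline, in either direction, so actives lie on both sides; inconclusive = Compound likely fluorescent itself, or too few beads counted; inactive = the rest.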
What follows are molecules tested against Ras-related C3 botulinum toxin substrate 1 (Homo sapiens) (UniProt P63000) (assay: GTP binding modulators of activated mutant Rac1, primary screen, biochemical, bead-based flow cytometry, multiplex, fluorescent GTP (AID 764)). Conditions: GST-Rac1 activated beads, at 10 µM, actives lie on both sides, 100% means binding = to untreated wells.

Row | Compound | percent activity (GTP binding)
1 | COc1ccc(NS(=O)(=O)c2cc(NC(=O)C3CCCCC3)ccc2N2CCOCC2)cc1 | 96%
2 | CCOc1ccc(Br)cc1S(=O)(=O)N1CCC(C(=O)O)CC1 | 94%
3 | CSc1ncnc2sc(C)c(C)c12 | 93%
4 | N=C1C(c2nc3ccccc3s2)=C(O)CN1NC(=O)c1ccc([N+](=O)[O-])cc1 | 84%
5 | S=C(Nc1ccc(Br)cc1Cl)N1CCC2(CC1)OCCO2 | 98%
6 | Cc1ccc(SC(CC(=O)c2ccc(C(C)(C)C)cc2)C(=O)O)cc1 (centres undefined) | 74% (active)
7 | CCOC(=O)C1=C(CC)OC(N)=C(C#N)C1c1ccc(F)cc1F (centres undefined) | 93%
8 | Cc1cc(C(=O)Cn2cnc3cc([N+](=O)[O-])ccc3c2=O)c(C)n1CC1CCCO1 (centres undefined) | 90%
9 | CCN1CCc2nc(NC(=O)c3cc(F)c(F)cc3Cl)sc2C1 | 95%
10 | CCOP(=O)(OCC)C(Nc1ccc([N+](=O)[O-])cc1)c1ccc(Cl)cc1 (centres undefined) | 92%
11 | Cc1ccc(C(=O)CS(C)(=O)=O)cc1 | 99%
12 | CCOC(=O)CNc1nc(Cl)nc(Nc2ccccc2)n1 | 96%
13 | CCN(CC)S(=O)(=O)c1ccc(N2CCOCC2)c(NC(=O)C2COc3ccccc3O2)c1 (centres undefined) | 97%
14 | Cc1ccc(CC2CC(=O)N(c3nc(C)cc(C)n3)C2=O)cc1 (centres undefined) | 97%
15 | CCC(C)N(C(=O)COC(=O)C1C(C(=O)OC)=C(C)NC(C)=C1C(=O)OC)C1CCS(=O)(=O)C1 (centres undefined) | 95%
16 | Cc1[nH]c2ccccc2c1/C=C(/C#N)C(=O)NC(C)C | 95%
17 | CCCCc1ccc(NC(=S)NCCCN2CCOCC2)cc1 | 94%
18 | Cc1nnc(CN(C)Cc2cn[nH]c2-c2ccc(-c3ccccc3)cc2)o1 | 97%
19 | O=C(c1ccncc1)N1CCN(c2ccc3ccccc3n2)CC1 | 98%
20 | CCC(C)(C)NC(=O)C(c1ccccn1)N(C(=O)c1csnn1)c1ccccc1 (centres undefined) | 96%
21 | Cn1cnnc1SCC(=O)NNC(=O)COc1ccc(Br)cc1 | 98%
22 | COc1ccc(C(=O)/C=C/c2ccc(OC3CSC3)cc2)cc1 | 95%
23 | O=C(Cc1ccc(Cl)cc1)NCc1nc(-c2ccccc2)no1 | 91%
24 | COc1ccc(/C=C/CN2CCCC(C(=O)c3cc(F)ccc3F)C2)cc1 (centres undefined) | 96%
25 | CC1Cc2ccccc2N1S(=O)(=O)c1c(N)n(C)c(=O)n(C)c1=O (centres undefined) | 102%

Row | Compound | percent activity (GTP binding)
26 | Cc1ccc(SC(C)C(=O)NCc2ccc(F)cc2)cc1 (centres undefined) | 94%
27 | O=C(O)/C=C/c1cn(-c2ccccc2)nc1-c1cccs1 | 89%
28 | COC(=O)C1=C(C)NC(=O)CC1c1ccccc1OC (centres undefined) | 99%
29 | CCN(CCn1cccn1)C(=O)CC1C(=O)NCCN1Cc1cccc(OC)c1OC (centres undefined) | 93%
30 | O=C(CSc1ccc(-c2ccco2)nn1)NCc1ccc2c(c1)OCO2 | 96%
31 | CC[n+]1c(C)n(-c2ccccc2)c2ccc(NC(C)=O)cc21 | 96%
32 | COc1ccc(CCNC(=O)CN(c2ccccc2)S(C)(=O)=O)cc1 | 97%
33 | COc1ccc(/C=C/C(=O)c2ccc(OC)cc2O)cc1 | 96%
34 | C=CCN(CC=C)S(=O)(=O)c1ccc(C(=O)Nc2sc3c(c2C(N)=O)CCCCC3)cc1 | 100%
35 | O=C(/C=C\c1cn(-c2ccccc2)nc1-c1cccs1)N1CCOCC1 | 103%
36 | CC(C)Oc1ccccc1C(=O)NC(CO)C(=O)O (centres undefined) | 96%
37 | O=Cc1ccc(OCc2cn3ccccc3n2)cc1 | 97%
38 | CN(C)N(C)C(=O)C(O)(c1ccccc1)c1ccccc1 | 96%
39 | CN(C)C(=O)c1cccn(Cc2cccc(C(F)(F)F)c2)c1=O | 94%
40 | CCOC(=O)c1c(C)[nH]c(C2=NNC(=NC(C)COC)SC2)c1C (centres undefined) | 97%
41 | COc1ccc(C(=O)COC(=O)c2nn(C)c(=O)c3ccccc23)c(OC)c1 | 92%
42 | OCCC1CN(Cc2cccc(OC3CCCC3)c2)CCN1Cc1ccsc1 (centres undefined) | 95%
43 | NC(=O)C1CCN(C(=O)COc2cccc3cccnc23)CC1 | 95%
44 | CN1C=CC=C/C1=C1\SC(=S)N(Cc2ccccc2)C1=O | 97%
45 | Cc1noc(C)c1/C=N/Nc1ccc2ccccc2n1 | 97%
46 | Cc1ccc(CN2CCN(Cc3cccc(C)n3)CC2CCO)cc1 (centres undefined) | 94%
47 | CCCCN(C(=O)c1ccc(OC(F)(F)F)cc1)c1c(N)n(CCC)c(=O)[nH]c1=O | 96%
48 | CC(=O)c1c(-c2ccccc2)c2ccccc2[nH]c1=O | 96%
49 | Cc1ccnc(NC(=O)CCC(=O)N(CC(=O)NCCc2ccccc2)Cc2cccs2)c1 | 97%

Source: PubChem BioAssay AID764 (NMMLSC, 2007)
